Only some compounds are listed: those with a hit (about 3% of all), similar ones and a draw of the others.
CF NFkB block: blocks PAF-induced NF-kB reporter in cystic fibrosis cells. 0.86% of 360,000 active. KKLEB NF-kB-GFP reporter, GFP fluorescence overnight. inhibition, % at 5 µM. AID 588850;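 active means at least 50% inhibition at 5 µM, scaled per plate between neutral and stimulator controls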;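 further: PAF is a Pseudomonas aeruginosa culture filtrate used as stimulus; plate controls were PAF-stimulated DMSO wells for no effect and unstimulated DMSO wells for full effect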
HIF-2a inh: HIF-2a inhibition. inhibition, % at 18.8 µM. 0.72% of 360,000 active. 786-0 RCC cells HIF-2a reporter, luciferase luminescence, overnight. AID 624352;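 active means inhibition of the luminescence signal of 40% or more relative to plate controls, in a single-dose primary screen at 18.75 µM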
ABHD5-PLIN5 inh: blocks binding of human ABHD5 to perilipin-5; Split G. princeps luciferase complementation, luminescence, 4 h; inhibition, % at 4 µM; 0.78% of 360,000 active; AID 602281;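 active means inhibition above the mean inhibition across every tested compound plus 3 SD, cut at about 22% in these data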;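 further: 0% = DMSO only wells and the 100% control is not disclosed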
Peg3 prom inh-1: reduces Peg3 promoter-driven luciferase expression in HeLa | AID 588405 | 1.7% of 360,000 active | inhibition, % at 20 µM | HeLa PEG-Prom luciferase reporter, luminescence, overnight;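 active means inhibition of at least 50% at 20 µM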
KKLEB tox: counter-screen for CF NF-kB inhibitors: cytotoxicity; KKLEB CF airway cells viability, ATPlite luminescence, overnight; active compounds read low; cells stimulated with P. aeruginosa culture filtrate; AID 602141; activity change (cytotoxicity), % at 5 µM; 0.36% of 360,000 active;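 active means corrected activity change at or below -50% at 5 µM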
TRPM1 prom inh: MITF TRPM1 promoter inhibition in SK-MEL-5 cells; inhibition, % at 12.5 µM; SK-MEL-5 TRPM1 promoter luciferase, 24 h; 0.83% of 330,000 active;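 active means mean inhibition across replicates of 60% or more, whatever share of single replicates reaches that level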
Peg3 prom inh-2: confirmation of Peg3 promoter inhibitors; shares compounds with Peg3 prom inh-1; HeLa PEG-Prom luciferase reporter, luminescence, overnight; inhibition, % at 20 µM; 84% of 1,300 active; AID 602417;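 active means at 20 µM dose, 40% or more inhibition averaged across four replicates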
Numbers without * were called inactive; ? = inconclusive; . = not tested or not shown; ! = a repeat was not active.

SMILES | CF NFkB block | HIF-2a inh | ABHD5-PLIN5 inh | Peg3 prom inh-1 | KKLEB tox | TRPM1 prom inh | Peg3 prom inh-2
CCOc1ccc(S(=O)(=O)NCCC(=O)NCCOc2ccccc2)cc1 | 12 | 4 | 2 | 0 | -3 | 4 | .
COc1ccc(-c2cc(C(=O)Nc3ccccc3N3CCOCC3)c3ccccc3n2)cc1OC | 18 | -4 | 7 | 58* | -11 | -1 | 62*
Cc1c(CN2CCC(CO)(CCOc3ccccc3)CC2)[nH]c2c(Cl)cccc12 | 24 | 6 | 20 | 99* | -14 | 6 | 99*
CCOc1ccc(-c2ccc(SC)nn2)cc1 | -13 | 27 | -5 | 76* | -60* | 62* | 45*
Oc1ccc(CN2CCN(Cc3ccccc3)CC2)c2cccnc12 | -10 | 14 | 6 | -25 | -4 | 28 | .
Cc1ccc(NC(=O)C2(C)CCN2C(=O)Cc2ccc(C(C)C)cc2)cc1 (stereo not given) | -2 | 13 | -4 | 7 | 2 | . | .
Cc1nc(N2CCN(c3ccccc3O)CC2)c2c(-c3ccccc3)csc2n1 | 45 | 12 | -1 | 66* | 26 | 18 | 66*
Clc1ccccc1/C=C/c1nc(-c2ccccn2)no1 | 6 | 63* | 2 | 61* | -38 | ? | 47*
COc1ccc(-c2ccc(-c3nc4c(c(=O)[nH]c(=O)n4Cc4ccccc4)n3C)o2)c([N+](=O)[O-])c1 | 21 | 3 | 2 | 57* | -37 | 6 | 16
O=[N+]([O-])c1ccc(Cl)cc1C=NNc1ccccn1 | -25 | -9 | -4 | -7 | 3 | 8 | .
C#CCOCCOCCOCCNc1nc(N2CCOCC2)nc(N2CCN(C(=O)[C@H]([C@@H](C)CC)n3cc(CCCN=C(N)N)nn3)CC2)n1 | -2 | -5 | -5 | -5 | -1 | -2 | .
CC(C)CSc1nc(N)nc2c1ncn2C1OC(CO)C(O)C1O (stereo not given) | 15 | -26 | -2 | -27 | 7 | -6 | .
CCN(C[C@H]1N[C@@](C)(C(=O)OC)[C@H]2C(=O)N(C)C(=O)[C@@H]12)C(=O)COC | -2 | 1 | 14 | -5 | -14 | -1 | .
CCCc1nc2oc3c(Cl)ncnc3c2c2c1CCCC2 | 6 | 20 | 2 | 99* | -8 | 28 | 34
COCCNCC(O)CON=C1c2ccccc2-c2ccccc21 (stereo not given) | 1 | 12 | 8 | 21 | 3 | 6 | .
CCCCn1c(N)c(N(CC(C)C)C(=O)c2cc(Br)c(Br)s2)c(=O)[nH]c1=O | 15 | -3 | 8 | 81* | -6 | 35 | 41*
Fc1cccc(/C=N/Nc2nncc3ccccc23)c1 | -16 | -94 | -3 | -104 | -40 | -15 | .
O=c1[nH]c(/C=C\c2ccc(O)c(O)c2)nc(O)c1[N+](=O)[O-] | -1 | 21 | 8 | 12 | 8 | 4 | .
COc1cc(N=CC2=C(O)c3ccccc3C2=O)cc(OC)c1 | 22 | -166 | 8 | -175 | 1 | -60 | .
Cc1cccc(C(=O)NNC(=O)c2c(-c3ccccc3Cl)noc2C)c1O | 6 | 9 | -7 | 7 | 2 | -4 | .
Cc1ccc(-n2nc3c(N4CCC(C(=O)NCCc5cccs5)CC4)nnc(C)c3c2C)cc1 | 33 | 8 | 13 | 60* | -14 | 89* | 37
COc1cc(NS(=O)(=O)c2ccc(NC(C)=O)cc2)nc(OC)n1 | 10 | 5 | -5 | 8 | -14 | 12 | .
O=C(NC1CCCCC1)Sc1ccc(Cl)cc1 | 14 | 16 | 2 | 66* | 1 | 27 | 66*
CSc1ccc(Cn2c(C)c(C(=O)NCCC#N)sc2=O)cc1 | -19 | -8 | 3 | 15 | 3 | . | .
CCN(CC)CCOc1ccc(/C(=C(/Cl)c2ccccc2)c2ccccc2)cc1 | 39 | -7 | 51*! | 102*! | 3 | 11 | 96*
COCC(C)n1c(C)cc(C(=O)COC(=O)c2cccn2C)c1C (stereo not given) | 5 | 12 | 10 | 56* | -1 | 42 | 45*
Cc1c(CCC(=O)NCCCCCC(=O)O)c(=O)oc2c(C)c3oc4c(c3cc12)CCCC4 | 11 | 33 | 0 | 11 | -5 | -6 | .
